Results: PubChem BioAssay AID1347430 (National Center for Advancing Translational Sciences (NCATS), 2020)
Hit rate of the full screen: of about 91,000 compounds, about 130 (0.14%) were called active. Not shown: some 3% with an inconclusive outcome. The call rests on the fitted dose curve; in most records, active means well fitted inhibition curve with a large enough effect; inconclusive means small, poorly fitted or top-dose-only effect; inactive means flat fitted curve, though single readings scatter. This excerpt belongs to a sample that is enriched for actives.

system: Uracil-DNA glycosylase; assay: Primary qHTS assay for inhibitors of Activation Induced Cytidine Deaminase (AID): UDG Counterscreen signal; details: FRET deamination/UDG coupled assay, UDG read, 4 h; series mostly up to 115 µM; activity change, negative = inhibition: at the top concentration; further: nearly all actives have a fitted effect of over 65% in size
From the text: Assay Provider (PI) Patricia Gearhart Ph.D.
National Institute on Aging
National Institute of Health (NIH), Bethesda, MD
Assay Provider (PI) Rahul Kohli Ph.D.
Perelman School of Medicine
University of Pennsylvania, Philadelphia, PA
Activation-Induced Deaminase (AID) is a cytosine deaminase which converts cytosine into uracil within stretches of ssDNA. The presence of uracil in DNA initiates a cascade of mutagenic DNA repair to introduce point mutations and DNA double strand breaks. Specific targeting of AID to the immunoglobulin heavy chain loci (Igh) promotes mutagenesis in the antibody variable region for somatic hypermutation (SHM) or switch regions leading to class switch recombination (CSR). However, AID also plays a role in accumulating unnecessary mutations across the genome. Mis-targeting of AID results in the initiation of tumor development and leads to greater drug resistance among cancer cells when continually expressed. To identify an AID inhibitor, a small molecule library will be screened in collaboration with NCATS core facility at NIH. To confirm biological function, inhibitors will be examined in an in vitro murine B-cell activation assay and subsequent secondary validation screens. Top molecules will be further screened to identify inhibitory efficacy against a wild type primary splenocytes assay. Using these approaches, we hope to identify a small molecule with great efficacy and low toxicity for use as a molecular probe to further characterize AID's intricacies, or even as a therapeutic.
A FRET based analysis of cytosine deamination, was developed to identify potential inhibitors of AID catalytic activity. This screen has two signal output, Read 1 evaluates the AID inhibition response. The second readout (Read 2) evaluates UDG response and is uses as a counterscreen to exclude false positive inhibitors. Inhibition in AID and inactivity in the UDG signal is the desired outcome for this assay.
SEQUENCE No. (e.g., 1, 2, 3, etc.); […] (e.g., Cells, Incubation, Reagent, etc.); VALUE; DESCRIPTION
1a; Reagent; 3 uL; [4/3x] 1 uM AID/2.67 U/mL UDG
1b; Reagent; 3 uL; 2 U/mL UDG
1c; Reagent; 3 uL; 1 uM AID
2a; Compound; 46 nL; Follow-up plates (0.64 uM - 10 mM)
2b; Control; 46 nL; ATA ([…] - 10 mM)
3; Time; 10 min; incubation at room temperature
5; Time; 4 hr; incubation at room temperature
6; Reagent; 4 uL; [2x] 250 mM NaOH
7; Time; 15 sec; centrifuge at 1000 rpm
8; Time; 30 min; incubation at room temperature
9a; Detection; fluorescence (Read 1: AID); EnVision (PerkinElmer) plate reader, 540 excitation and 590 emission filters
9b; Detection; fluorescence (Read 2: UDG); EnVision (PerkinElmer) plate reader, 560 excitation and 665 emission filters
NOTES (numbers refer to sequence above)
1a; Reagents were dispensed in a medium-binding black solid-bottom Greiner plates (789176F) using a BioRptr liquid dispenser. Dispense 3 uL of [4/3x] 1 uM AID (provided by Kohli lab) and [4/3x] 2 U/mL UDG (NEB M0280L) into columns 1, 2, 5 to 48.
1b; Dispense 3 uL of [4/3x] 2 U/mL UDG into column 3.
1c; Dispense 3 uL of [4/3x] 1 uM AID into column 4.
2a; Compound (7-points [uM] (0.64; 3.2; 16; 80; 400; 2,000; 10,000; 20,000) double pin-transferred (Dip Factor = 2) using the Kalypsys (Wako USA) pintool equipped with a 1536 pinhead for a final concentration range of 7.32 nM - 114 uM.
2b; 10 mM Aurintricarboxylic Acid (Sigma A1895) (ATA, 8-point, n = 2, 1:2.5 dilution in column 2) double pin-transferred (Dip Factor = 2) using the Kalypsys (Wako USA) pintool equipped with a 1536 pinhead for a [final] range of 186 nM - 114 uM.
3; Room temperature incubation.
4; Dispense 1 uL of substrate mixture from the Kohli lab [4x] […] DJC20 and [4x] 250 nM DJC23 into columns 1 to 48 .
5; Room temperature incubation.
6; Dispense 4 uL of substrate mixture [2x] 250 mM NaOH into columns 1 to 48.
7; Centrifugation step to remove bubbles.
8; Room temperature incubation
9a; Fluorescence signal (column label AID) was read using the EnVision plate reader. […]
On the % scale 0 is the no-effect control and ±100 the full control effect; potency means the concentration at half of the fitted maximal effect.

| SMILES | activity change, negative = inhibition | Potency |
| --- | --- | --- |
| CN(/C=C/[N+](=O)[O-])c1ccccc1 | 3.38% (inactive) |  |
| CC(C)(C)c1nc2cc(NC(=O)c3ccc[nH]c3=O)ccc2o1 | -7.52% (inactive) |  |
| O=C(CCC1CCCC1)N1CCN(CC2CC=CCC2)CC1 (stereo not given) | -5.57% (inactive) |  |
| CC(c1nc(C(C)(C)C)no1)N(C)Cc1ccc2c(c1)OCO2 (stereo not given) | 4.82% (inactive) |  |
| OC(COCc1ccccc1F)Cn1nnc(-c2cccnc2)n1 (stereo not given) | -1.08% (inactive) |  |
| CCCc1ccc(OC(=O)c2ccc3c(c2)-c2ccccc2C3=O)cc1 | -5.71% (inactive) |  |
| COc1ccccc1Cc1nc2ccccc2nc1SCC(=O)N1CCCc2ccccc21 |  | 89.1 µM (active) |
| Cc1cnc(NC(=O)c2nc(C)n(-c3ccc(Cl)cc3)n2)s1 | -1.14% (inactive) |  |
| Ic1nc[nH]c1I | 10.9% (inactive) |  |
| NS(=O)(=O)c1ccc(CCNc2ncnc3c2cnn3-c2ccccc2Cl)cc1 | -2.13% (inactive) |  |
| CC(=O)NCc1ccc(C(=O)COc2ccc(C(C)=O)cc2)cc1 | -5.52% (inactive) |  |
| O=S(=O)(Cc1nnnn1-c1ccccc1)c1ccccc1 | 5.04% (inactive) |  |
| Cc1ccc(C)c(S(=O)(=O)N2CCN(C(=O)CCc3ncc(-c4ccc(F)cc4F)o3)CC2)c1 | -8.7% (inactive) |  |
| O=C(NC1C2CC3CC(C2)CC1C3)c1cccc(Br)c1 (stereo not given) | 2.83% (inactive) |  |
| O=C(CCc1ccncc1)Nc1ccccc1 | -0.596% (inactive) |  |
| O=C(c1ccn(COc2ccccc2)n1)N1CCN(Cc2ccc(Cl)cc2)CC1 | -10.4% (inactive) |  |
| CCCCCn1nc(C(=O)Nc2nccs2)c2ccccc2c1=O | -2.82% (inactive) |  |
| CNC(=S)NNC(=O)c1cccc(C)c1 | -13.5% (inactive) |  |
| CCCc1cc(=O)oc2c(C)c(OCC(=O)NCc3ccccn3)ccc12 | 2.15% (inactive) |  |
| CCOc1cc(C#N)ccc1OC(C)C(=O)c1ccc(OC)cc1 (stereo not given) | -1.24% (inactive) |  |

| SMILES | activity change, negative = inhibition | Potency |
| --- | --- | --- |
| CCCCc1c/c(=N\O)oc2cc3occ(C)c3cc12 | -7.72% (inactive) |  |
| CCOC(=O)c1noc2nc(C)nc(Nc3ccc(CC)cc3)c12 | -1.12% (inactive) |  |
| N#Cc1cccc(C(=O)NC(c2ccccc2)c2cccs2)c1 (stereo not given) | 4.19% (inactive) |  |
| Cc1cc(=O)oc2c(C)c(OC(C)C(=O)NCCc3ccc(S(N)(=O)=O)cc3)ccc12 (stereo not given) | -0.637% (inactive) |  |
| COc1ccc(C(=O)Oc2ccc(Cl)cc2C)c(OC)c1 | 0.0357% (inactive) |  |
| CN(Cc1ccccc1)c1ncnc2onc(-c3ccc(F)cc3)c12 | -13.7% (inactive) |  |
| COc1ccc2c(CCNC(=O)CCNc3nc(Cl)nc4nc[nH]c34)c[nH]c2c1 | 0% (inactive) |  |
| O=[N+]([O-])c1cc(S(=O)(=O)Nc2ccccc2NS(=O)(=O)c2cccs2)ccc1Cl | -0.862% (inactive) |  |
| CCCCn1c(=O)[nH]c(=O)c2c1nc(COC(=O)c1cc(C)ccc1C)n2CCC | -5.99% (inactive) |  |
| CNC(=O)c1ccc2c(c1)CCCN2C(=O)c1ccc(Cl)cc1 | 4.74% (inactive) |  |
| CCOc1ccc(-c2csc(-c3ccc(Cl)cc3)n2)cc1 | -7.65% (inactive) |  |
| Cc1ccc(CNC(=O)c2ccc(=O)[nH]c2)s1 | -0.737% (inactive) |  |
| CNC(=O)C1CCN(Cc2csc(-c3ccc(C(F)(F)F)cc3)n2)CC1 | -2.96% (inactive) |  |
| CCCCNC(=O)CCc1c[nH]c2ccccc12 | -1.33% (inactive) |  |
| C/C=C/Cn1c(=O)c2c(nc(-n3nc(C)cc3C)n2CC)n(C)c1=O | -7.1% (inactive) |  |
| CNc1c(NC(=O)Nc2ccccc2F)c(=O)oc2ccccc12 | 35.6% (inactive) |  |
| Cc1cc(C)c2c(c1)/C(=N/Nc1nc3ccccc3[nH]1)CCC2 | -5.03% (inactive) |  |
| O=S(=O)(CCN1CCN(c2cnccn2)CC1)c1ccccc1 | 5.91% (inactive) |  |
| COc1ccc(N(CC(=O)N2CCN(C)CC2)S(=O)(=O)c2ccccc2)cc1Cl | 0% (inactive) |  |
| CCC(CC)C(=O)Nc1cccc(F)c1 | -3.56% (inactive) |  |

| SMILES | activity change, negative = inhibition | Potency |
| --- | --- | --- |
| Cn1nc(C(=O)OCC(=O)N(Cc2ccccc2)C(C)(C)C)c2ccccc2c1=O | -7.83% (inactive) |  |
| Cc1csc(CNC(=O)c2cnccn2)n1 | -1.93% (inactive) |  |
| CC(C)(C)C(=O)NCCCC(=O)NCc1cccnc1 | -10.4% (inactive) |  |
| CCN(C(=O)COc1ncnc2c(Cl)cc(Cl)cc12)c1ccccc1 | -0.784% (inactive) |  |
| Cc1ccccc1OCc1ccc(-c2nc(C#N)c(N3CCCCC3)o2)o1 | -12.8% (inactive) |  |
| Cc1csc(SCCCOc2ccc(C#N)cc2)n1 | 3.62% (inactive) |  |
| N#Cc1cccnc1NCCC12CC3CC(CC(C3)C1)C2 | -4.49% (inactive) |  |
| CC(=O)c1ccc2[nH]c(C(=O)O)cc2c1 | -0.705% (inactive) |  |
| FC(F)(F)c1cccc(Oc2ncnc3sc(-c4ccccc4)cc23)c1 | -7.76% (inactive) |  |
| Cc1cc2nc(-c3ccccc3)c(-c3ccccc3)nc2cc1C | 6.41% (inactive) |  |
| N#Cc1ccc(CNc2cc(Cl)ccc2Cl)cc1 | 4.42% (inactive) |  |
| COc1cc(/C=N/O)ccc1O | 0.299% (inactive) |  |
| N#Cc1ccccc1-n1ccnc1 | 3.71% (inactive) |  |
| O=C(CCc1c[nH]c2ccccc12)N1CC=C(c2ccccc2)CC1 | -12.6% (inactive) |  |
| CC(C)(C)c1ccccc1OCC(=O)Nc1cccc(C#N)c1 | -9.25% (inactive) |  |
| Cc1scc(C(=O)NCCC2=CCCCC2)c1C | -2.73% (inactive) |  |
| COc1ccc(NC(NC(=O)C(C)C)C(Cl)(Cl)Cl)cc1 (stereo not given) | -4.93% (inactive) |  |
| CC(C)(C(=O)Nc1ccc(F)c(NC(=O)C2CC2)c1)c1ccccc1 | 8.51% (inactive) |  |
| Cc1ccc(C)c(OCc2ccc(-c3nc(C#N)c(NC(C)C)o3)o2)c1 |  | 70.8 µM (active) |
| Cc1ccc(C(=O)NC(C)C)c(Cl)c1 | -0.64% (inactive) |  |
